JMJD2A Tudor inh: JMJD2A Tudor domain (human) inhibition | O75164 | AlphaScreen JMJD2A-Tudor / H3K4me3 peptide binding | Potency, µM (top dose mostly 114 µM), for inactives: at the top dose activity change, negative = inhibition, actives largely listed as inhibitors | actives 4.4% (n = 390,000) | AID 504339; note: % is set by controls: 0 for no effect and ±100 for the full control effect; nearly all actives have a fitted effect of over 50% in size
BAZ2B inh: BAZ2B (human) inhibition; actives 4.4% (n = 360,000); AlphaScreen BAZ2B-H3K14Ac peptide displacement; Potency, µM (top dose mostly 114 µM), for inactives: at the top dose activity change, negative = inhibition, usual class: inhibitors; Q9UIF8; note: % is set by controls: 0 for no effect and ±100 for the full control effect; nearly all actives have a fitted effect of over 60% in size
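Inhibition is scored as reduced AlphaScreen emission. The BAZ2B/b-H3(5-23)K14Ac complex (50 nM each) in PBS pH 7.4, 0.01% Tween-20 meets compound (up to 110 uM) for 30 min at RT before bead addition.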
Sfp PPTase inh: blocks B. subtilis Sfp PPTase activity | Q9F4F7 | Biochemical Sfp PPTase activity, qHTS | Potency, µM, inactives show largest response in the series, negative = inhibition, most hits filed as inhibitors | actives 3.5% (n = 310,000);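 note: the enzyme is Sfp with the accession as filed and its product quenches rhodamine fluorescence; 0% = enzyme reaction without inhibitor and -100% = no enzyme wells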
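Fluorescence-quenching assay: 15 nM Sfp-PPTase preincubated 15 min at room temperature with compound, then 5 uM rhodamine-CoA and 12.5 uM BHQ-2-labelled YbbR peptide added. Fluorescence (ex 525/em 598 nm) read at start and after 30 min; difference gives rate.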
HP1b chromo inh: HP1-beta chromodomain-methylated histone interaction inhibition | actives 0.56% (n = 390,000) | AlphaScreen HP1-beta / biotin-H3K9me3 peptide binding | AID 540317 | Potency, µM (series often up to 114 µM), without a hit: top-dose activity change, negative = inhibition, actives largely listed as inhibitors; note: nearly all actives have a fitted effect of over 70% in size
Target sequence (P83916 whole entry, looked up): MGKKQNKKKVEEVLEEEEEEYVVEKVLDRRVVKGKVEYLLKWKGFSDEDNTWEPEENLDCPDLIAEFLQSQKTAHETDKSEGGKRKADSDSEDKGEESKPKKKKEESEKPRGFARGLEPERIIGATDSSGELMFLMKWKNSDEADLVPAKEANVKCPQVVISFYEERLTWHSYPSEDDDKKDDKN
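HP1-beta protein (50 nM final) preincubated 30 min at room temperature with biotinylated H3(1-18)K9me3 peptide (50 nM) in PBS pH 7.4, 0.01% Tween-20, then compound added for 30 min. AlphaScreen streptavidin donor/nickel chelate acceptor beads (10 ug/mL final), 30 min dark, luminescence read.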
12-LOX inh: inhibitors of human 12S-lipoxygenase ALOX12 | actives 1.1% (n = 580,000) | P18054 | AID 1671190 | purified 12hLO, xylenol orange hydroperoxide absorbance | Potency, µM (titrated, usually from 108 µM), without a hit: top-dose activity change, negative = inhibition, most hits filed as inhibitors; note: % is set by controls: 0 for no effect and ±100 for the full control effect
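Hydroperoxide product was detected by ferrous iron/xylenol orange as the 573 to 405 nm absorbance ratio. Arachidonic acid at 40 uM (final) was turned over for 30 min at room temperature by 150 nM human 12hLO, pH 7.0 Hepes buffer, after 15 min compound preincubation.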
G9a block: G9a (human) methyltransferase inhibition; Q96KQ7; G9a H3K9 monomethylation, AlphaScreen, 2 h; Potency, µM (top dose mostly 102 µM), for inactives: at the top dose activity, negative = inhibition, usual class: inhibitors; actives 8.8% (n = 350,000); note: % is set by controls: 0 for no effect and ±100 for the full control effect; nearly all actives have a fitted effect of over 75% in size
Target sequence (Q96KQ7 913-1193 limits assumed): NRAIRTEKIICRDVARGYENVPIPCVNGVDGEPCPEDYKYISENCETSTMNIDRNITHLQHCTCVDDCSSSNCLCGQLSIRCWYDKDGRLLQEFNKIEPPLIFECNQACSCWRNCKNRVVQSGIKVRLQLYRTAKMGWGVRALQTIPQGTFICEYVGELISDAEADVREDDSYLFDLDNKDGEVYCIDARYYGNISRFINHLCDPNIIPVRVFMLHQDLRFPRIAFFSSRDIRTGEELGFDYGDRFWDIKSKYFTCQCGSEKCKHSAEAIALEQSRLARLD
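Signal arises when biotinylated H3K9 peptide, once monomethylated, bridges streptavidin donor and antibody-captured acceptor beads. Enzyme at 20 nM was preincubated 15 min with test compounds; peptide 500 nM and SAM 20 uM then reacted for 2 h.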
* hit, by the source's call; i = inactive; ? = inconclusive; . = no result given; [ ] = dose if it differs, or a comment. This is a sample that favours compounds with a hit; in the whole collection about 8.7% have one here. Calls come from the whole dose curve; as a rule, active = well fitted curve in the direction sought with a large enough effect; inconclusive = small, poorly fitted or top-dose-only effect, or another doubt; inactive = no such curve, though single readings can be large; an effect the other way counts as inactive or inconclusive. Potency is the fitted concentration of half-maximal effect.

SMILES	JMJD2A Tudor inh	BAZ2B inh	Sfp PPTase inh	HP1b chromo inh	12-LOX inh	G9a block
COc1ccc(Nc2ccc(S(=O)(=O)N3CCCCCC3)cc2[N+](=O)[O-])cc1	6.3µM*	10µM*	0%	25µM*	-1%	11µM*
CN=c1scc(-c2cccs2)n1/N=C/c1ccc(O)c(O)c1O	25µM*	25µM*	11µM*	5µM*	?	7.9µM*
COc1ccc(OC)c(CNC(=O)COc2ccc(NC(C)=O)cn2)c1	.	.	.	.	14%	.
COc1ccccc1N1CCN(C(=O)COc2cc(C)ccc2C)CC1	20µM*	1%	-7%	?	-13%	-10%[59 µM]
CN(C)Cc1cccc(-c2cc3c(ccn3Cc3cccnc3)c(C3=CCOCC3)n2)c1	.	.	.	.	13%[176 µM]	.
Cc1[nH]c(=O)c(C#N)c2c1COC(C)(C)C2	1%	-11%	12%	24%	.	1%
COc1cc(C2/C(=C(\O)c3ccc4c(c3)CC(C)O4)C(=O)C(=O)N2CCN2CCOCC2)cc(OC)c1OC (centres undefined)	?	-23%	4%	12%	?	71µM*
CCn1ncc(CN2CCC(N3C(=O)C4(CCCC4)C3c3scnc3C)CC2)c1C (centres undefined)	.	.	.	.	8%	.
O=C(CCCCC(=O)NCCCc1ccccc1)NCCCc1ccccc1	7%	-5%	16%	34%	1%	.
CCc1nnc(NS(=O)(=O)c2ccc(NC(=S)NC(=O)/C=C/c3ccc([N+](=O)[O-])cc3)cc2)s1	3%	?	7%	42%	?	35µM*
O=C(O)CN1C(=O)/C(=C\c2cc(Br)ccc2OCc2ccccc2Cl)SC1=S	?	45µM*	?	-20%	?	14µM*
COc1cccc(C=NN2CCCCCC2)c1OC	56µM*	.	.	?	?	.
COc1ccccc1-c1cc(=O)c2cc(O)ccc2o1	.	.	-3%	.	.	.
C/C(=N\N=C1\NC(=O)C(CC(=O)O)S1)c1ccccn1 (centres undefined)	?	50µM*	-10%	51%	159%	.
COCCC(=O)N[C@H]1CC[C@]2(C)CCC([C@H](C)C(=O)N3CCc4ccccc4C3)[C@H](O)[C@H]2[C@@H]1C (some centres undefined)	.	.	.	.	24%	.
COc1ccccc1NC(=O)Cc1csc(NC(=S)Nc2ccc(C)cc2)n1	-26%	-4%	?	-11%	10µM*	-14%
COc1ccc(CCNC(=O)c2cccn2-c2nnc(N3CCCCCC3)s2)cc1OC	.	.	.	.	-6%	.
Oc1cccc(/C=N/NC(=S)Nc2cccnc2)c1O	20µM*	5.6µM*	?	-13%	45µM*	11µM*
COc1ccc(C(=O)ON=C2C=C(C)C(=O)C(C)=C2)cc1	-1%	-12%	15%	31%	-3%	6%
C/C(=N\NC(N)=O)c1ccc(-n2ccnc2)cc1	-4%	-9%	18%	28%	8%	20%[12.7 µM]
O=S(=O)(Nc1nc2ccccc2nc1N1CCc2ccccc2C1)c1ccc(Br)cc1	0%	-8%	-15%	54%	-5%	8.9µM*
O=C1N=c2ccccc2=C1c1sc(=S)n(-c2ccc(O)cc2)c1O	-4%	-36%	1%	7%	7%	?
COc1ccc(-c2nc3cnc(N4CCNCC4)nc3n(CCc3ccccc3)c2=O)cc1	.	.	?	.	0%	9%[12.7 µM]
CCc1cccc2c(C(=O)CSc3nnc(C)s3)c[nH]c12	.	.	.	.	-2%	.
COc1ccc(N2C(S)=C(C#N)C(=O)NC23CCCCC3)cc1	-14%	?	18µM*	30%	-26%	35µM*
SMILES	JMJD2A Tudor inh	BAZ2B inh	Sfp PPTase inh	HP1b chromo inh	12-LOX inh	G9a block
CCN(CC(=O)Nc1c(F)cccc1F)C(=O)c1cc([N+](=O)[O-])ccc1N1CCCCC1	-20%	-7%	.	9%	3%	14µM*
O=C(OCc1ccc(Br)cc1)c1cnc(Cl)c(Cl)c1	71µM*	404%	-11%	464%	-19%	i
C/C=C/C=C/C(=O)Nc1cccc(C2=NOC3(C2)C[C@H](C(N)=O)N(C(=O)CC(c2ccccc2)c2ccccc2)C3)c1 (some centres undefined)	.	?	40µM*	.	.	1%[12.7 µM]
Cc1cnc(-c2cccnc2)n1CCN	.	.	.	.	34%	.
O=C(NCCCN1CCN(c2cccc(Cl)c2)CC1)c1sc2ncccc2c1-n1cccc1	32µM*	35µM*	.	-21%[57 µM]	-4%	-45%[59 µM]
FC(F)(F)c1cnc(NNC(=S)Nc2ccccc2Cl)c(Cl)c1	-27%	7%	3%	-19%	?	40µM*
O=C(O)c1cc(S(=O)(=O)Nc2ccc3oc(=O)sc3c2)ccc1O	?	?	40µM*	24%	?	?
Cc1csc(CNC(=O)N(C)Cc2ccc3c(c2)OCO3)n1	.	.	.	.	48%	.
Cc1noc(C)c1C(=O)OCC(=O)NCCc1ccc(S(N)(=O)=O)cc1	-1%	.	.	24%	?	.
COC(=O)c1cccc(S(=O)(=O)Oc2ccc3c(C)cc(=O)oc3c2C(C)=O)c1	.	.	.	.	50%	.
CNC1(C)C2CCC(C2)C1(C)C (centres undefined)	.	.	18%	.	.	18%[59 µM]
Cc1ccc2c(-c3cc4ccccc4o3)cc(=O)oc2c1C	.	.	.	.	-27%	.
COC(=O)c1ccc(C2C(C(=O)OC)C(=O)CC(C)(O)C2C(=O)OC)cc1 (centres undefined)	.	.	.	.	-53%	.
COC(=O)c1ccc(Oc2coc3cc(OCc4ccccc4)ccc3c2=O)cc1	.	.	.	.	3%	.
COCCN(C)C(=O)C(C)(C)Oc1nn(Cc2cccc(Cl)c2)c2ccccc12	.	.	.	.	1%[176 µM]	.
Cn1cccc1Cc1nnc(SCC(=O)Nc2ccccc2)n1-c1ccc(F)cc1	?	?	-17%	36%	451%	45µM*
CC1=CC(C)(C)[N+](C)=CN1c1ccccc1	-9%	-8%	13%	5%	?	6.3µM*
CN(CC(=O)Nc1cccc(F)c1)C(=O)c1ccc(N2CCCCCC2)c([N+](=O)[O-])c1	?	?	.	?	-25%	?
O=C(NCc1ccco1)c1cc2cc(Br)ccc2[nH]1	.	.	.	.	32µM*	.
Cc1ccc(NC(=O)CSc2ncc(-c3ccc(F)cc3)o2)cc1Cl	.	.	.	.	1%	.
COC(=O)CCc1nc2ccccc2[nH]c1=O	-1%	9%	10%	32%	0%	7%[12.7 µM]
CN1C(=O)/C(=C/c2ccc(O)c([N+](=O)[O-])c2)NC1=S	-32%	?	1%	2%	-6%	40µM*
COc1cc(OC)cc(C(=O)NC(C(=O)Nc2ccc(N3CCOCC3)cc2)C(C)C)c1 (centres undefined)	-14%	-3%	.	13%	-4%	50µM*
